# Assay results published in the supplement of paper PMC12494721.
# Counter-ions that a name gives are not always drawn.
# Tests used:
# Settings in all cases: incubation time: 27 h, anaerobic, 37 °C;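 for the amine columns active = adjusted P below 0.05 in both replicates with a change the same way and a mean fold change under 0.8 or over 1.25; inactive = the rest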
# [1] = system: Clostridium sporogenes DSM 1664; test: growth (OD595) fold change vs plate DMSO controls (fold change (ratio)); higher = more growth
# Procedure, shortened: (§1)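 Anaerobic 27 h, 37 °C mGAM 96-well cultures were shaken, then read for absorbance at 595 nm. Values were blank-subtracted and corrected for compound background using 20 µM compound solutions in water. A calibration factor of 5 converted them to OD. Growth is the fold change versus the median of plate DMSO controls. Fold changes above 1.5 were set to NA, and values are the mean of 2 biological replicates.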
# Escherichia coli IAI1 [2] = test: as above
# Procedure, shortened: as §1
# [3] = system: Klebsiella aerogenes DSM 30053; test: as above
# Procedure, shortened: as §1
# [4] = system: Ruminococcus gnavus DSM 108212; test: as above
# Procedure, shortened: as §1
# [5] = system: Klebsiella aerogenes DSM 30053; test: fold change of Histamine concentration vs plate DMSO controls (fold change (ratio)); higher = more amine produced, active = hit call of the paper (significant change in both replicates, either direction)
# Procedure, shortened: (§2)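 Each value is the fold change relative to DMSO-only wells on the same plate. Four gut bacterial strains were grown anaerobically in mGAM at 37 °C for 27 h in 80 µL wells, starting at OD 0.1 before a 1:1 dilution, with compounds at 20 µM final (sweeteners 50 µM). Whole cultures were extracted with cold acetonitrile/methanol containing 0.1% formic acid, centrifuged, and amines were quantified by LC–triple-quadrupole MS (dynamic MRM) against external calibration curves with within-batch drift correction. Values are means of 2 biological replicates.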
# [6] = system: Clostridium sporogenes DSM 1664; test: fold change of Tryptamine concentration vs plate DMSO controls (fold change (ratio)); higher = more amine produced, active = hit call of the paper (significant change in both replicates, either direction)
# Procedure, shortened: as §2
# [7] = system: Ruminococcus gnavus DSM 108212; test: as above
# Procedure, shortened: as §2
# Escherichia coli IAI1 [8] = test: fold change of Putrescine concentration vs plate DMSO controls (fold change (ratio)); higher = more amine produced, active = hit call of the paper (significant change in both replicates, either direction)
# Procedure, shortened: as §2
# [9] = system: Klebsiella aerogenes DSM 30053; test: as above
# Procedure, shortened: as §2
# Escherichia coli IAI1 [10] = test: fold change of Cadaverine concentration vs plate DMSO controls (fold change (ratio)); higher = more amine produced, active = hit call of the paper (significant change in both replicates, either direction)
# Procedure, shortened: as §2
# [11] = system: Klebsiella aerogenes DSM 30053; test: as above
# Procedure, shortened: as §2
# [12] = system: Ruminococcus gnavus DSM 108212; test: fold change of 2-Phenylethylamine concentration vs plate DMSO controls (fold change (ratio)); higher = more amine produced, active = hit call of the paper (significant change in both replicates, either direction)
# Procedure, shortened: as §2
Structure (SMILES),growth [1],growth (Escherichia coli IAI1 [2]),growth [3],growth [4],fold change of Histamine concentration [5],fold change of Tryptamine concentration [6],fold change of Tryptamine concentration [7],fold change of Putrescine concentration (Escherichia coli IAI1 [8]),fold change of Putrescine concentration [9],fold change of Cadaverine concentration (Escherichia coli IAI1 [10]),fold change of Cadaverine concentration [11],fold change of 2-Phenylethylamine concentration [12]
CC(C)Cc1ccc(C(C)C(=O)OCc2ccccn2)cc1 (centres undefined) [Ibuprofen Piconol] (20 µM),0.967,1,0.98,1.13,1.01 (inactive),1.01 (inactive),1.1 (inactive),1 (inactive),1.01 (inactive),0.983 (inactive),0.996 (inactive),1.15 (inactive)
CCCNC(C)(C)C(=O)Nc1ccccc1C [Quatacaine] (20 µM),1.01,0.991,0.979,0.952,1.01 (inactive),1.01 (inactive),1.05 (inactive),0.994 (inactive),1 (inactive),0.951 (inactive),0.997 (inactive),1.04 (inactive)
CO/N=C(\C(=O)N[C@@H]1C(=O)N2C(C(=O)[O-])=C(C[n+]3ccn4ncccc43)CS[C@H]12)c1nsc(N)n1 [Cefozopran hydrochloride] (20 µM),0,0.102,0.153,0.0221,1.35 (active),0.0264 (active),0.0903 (active),2.2 (active),0.898 (inactive),2 (active),1.05 (inactive),0.0687 (active)
OC(CCN1CCCCC1)(c1ccccc1)c1ccccc1 [Pridinol methanesulfonate salt] (20 µM),1.18,0.97,0.996,1.02,1.05 (inactive),1.03 (inactive),1.05 (inactive),1.21 (inactive),0.996 (inactive),0.368 (active),0.997 (inactive),1.04 (inactive)
CN(C)CCN1C(=O)c2ccccc2N(C)c2ccccc21 [Dibenzepine hydrochloride] (20 µM),1.02,0.993,0.972,0.677,1.06 (inactive),0.993 (inactive),1.03 (inactive),1.01 (inactive),1.01 (inactive),1.02 (inactive),0.985 (inactive),1.06 (inactive)
NC[C@H]1O[C@H](O[C@H]2[C@H](O)[C@@H](O[C@H]3O[C@H](CO)[C@@H](O)[C@H](N)[C@H]3O)[C@H](N)C[C@@H]2N)[C@H](N)[C@@H](O)[C@@H]1O [Kanamycin B] (20 µM),1.05,0.89,0.765,0.976,0.723 (active),0.998 (inactive),0.923 (inactive),0.882 (inactive),1 (inactive),1.08 (inactive),0.978 (inactive),0.945 (inactive)
CC(C)NC[C@H](O)COc1cccc2ccccc12 [(S)-(-)-Propranolol hydrochloride] (20 µM),0.943,1.03,1.07,1.14,0.885 (inactive),1.02 (inactive),1 (inactive),0.986 (inactive),0.993 (inactive),0.968 (inactive),1.01 (inactive),1.02 (inactive)
CN1CCN(c2c(F)cc3c(=O)c(C(=O)O)cn4c3c2SCC4)CC1 [Rufloxacin] (20 µM),0.0133,0.0641,0.299,0.953,0.201 (active),0.0518 (active),0.901 (inactive),0.875 (inactive),1.18 (inactive),0.26 (active),0.997 (inactive),0.952 (inactive)
Oc1c(Cl)cc(Cl)c(Cl)c1Cc1c(O)c(Cl)cc(Cl)c1Cl [Hexachlorophene] (20 µM),0,0.943,0.999,0,1.17 (inactive),0.0251 (active),0.0326 (active),0.982 (inactive),1.02 (inactive),1.1 (inactive),1.02 (inactive),0.0393 (active)
CC(=O)c1ccc2c(c1)N(CCCN1CCC(CCO)CC1)c1ccccc1S2 [Piperacetazine] (20 µM),0.454,0.148,0.138,0,0.95 (inactive),1.32 (inactive),1.17 (inactive),0.95 (inactive),0.978 (inactive),0.846 (inactive),0.993 (inactive),1.29 (inactive)
CC[C@H](C)C(=O)O[C@H]1C[C@H](O)C=C2C=C[C@H](C)[C@H](CC[C@@H](O)C[C@@H](O)CC(=O)O)[C@H]21 [Pravastatin] (20 µM),0.87,1.09,0.973,1.15,1.1 (inactive),1.12 (inactive),1.08 (inactive),1.11 (inactive),0.975 (inactive),0.904 (inactive),1.01 (inactive),1.1 (inactive)
CC(=O)CC(c1ccccc1)c1c(O)c2ccccc2oc1=O (centres undefined) [Warfarin] (20 µM),1.08,1.21,0.97,1.12,1 (inactive),1.05 (inactive),0.84 (inactive),1.22 (inactive),0.989 (inactive),0.958 (inactive),0.984 (inactive),0.758 (inactive)
